Assay outcomes (PubChem BioAssay)
Compounds with a hit are over-represented: about 3.1% of the library has one in this group of screens.
Mito fusion act = mitochondrial division inhibition or fusion activation; S. cerevisiae fusion-defective mutant growth rescue, CellTiterGlo 48 h; AID 485298; Potency, µM (highest dose often 46.1 µM), for inactives: top-dose growth rescue (activation), hits mostly activators; 0.23% of 320,000 active; further: potency means the concentration at half of the fitted maximal effect; % of control where 0% means no effect; nearly all actives have a fitted effect of over 45% in size
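Luminescent cell viability in 1536-well qHTS format served as the measure of rescued growth in ts fusion-mutant S. cerevisiae cultured on non-fermentable YPEG for 48 hours at 37C.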
TrxR1 inh = inhibitors of rat thioredoxin reductase 1; O89049; AID 588453; Potency, µM (doses to about 114 µM), for inactives: at the highest dose activity change, negative = inhibition, usual class: inhibitors; 1% of 390,000 active; recombinant rTrxR1, NADPH fluorescence consumption, selenite substrate; further: potency means the concentration at half of the fitted maximal effect; on the % scale 0 is the no-effect control and ±100 the full control effect; nearly all actives have a fitted effect of over 65% in size
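Rat TrxR1 (90 nM in the dispensed reagent) was pre-reduced with 400 uM NADPH for 5 min at room temperature, then incubated with compound for 15 min. After 400 uM selenite was added, NADPH fluorescence (Ex 340/Em 450 nm) was followed for 8 min.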
Nrf2 inh = Nrf2 pathway inhibition; 2.1% of 360,000 active; A549 ARE-Fluc reporter, luciferase luminescence, 18-24 h; Potency, µM (series often up to 46 µM), for the others: top-dose activity change, negative = inhibition, actives largely listed as inhibitors; further: potency means the concentration at half of the fitted maximal effect; on the % scale 0 is the no-effect control and ±100 the full control effect; nearly all actives have a fitted effect of over 60% in size
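Nrf2 activity is the BugLite luminescence, read 15 min after reagent at room temperature, following CellTiter-Fluor cytotoxicity readout (30 min, 37C). Compound titrations were applied for 18-24 h to 5000 A549 ARE_Fluc cells/well in 5% FBS OPTI-MEM.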
TrxR1 substrate = is turned over as a substrate by rat TrxR1; O89049; purified TrxR1 substrate turnover, NADPH consumption readout; Potency, µM (top dose mostly 114 µM), for the others: at the highest dose activity change, negative = substrate turnover; 0.01% of 390,000 active; AID 588456; further: potency means the concentration at half of the fitted maximal effect; on the % scale 0 is the no-effect control and ±100 the full control effect; nearly all actives have a fitted effect of over 50% in size
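Rat TrxR1, dispensed at 90 nM, was prereduced with 400 uM NADPH (final) for 5 min at ~22 deg C, then incubated with compound 15 min before 400 uM selenite. A first-read NADPH fluorescence drop versus no-compound background flagged substrates.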
A549 viability = kills or reduces viability of A549 cells in Nrf2 counter-screen; A549 ARE-Fluc cells, CellTiter-Fluor viability, 18-24 h; Potency, µM (titrated, usually from 46 µM), without a hit: top-dose activity change, negative = cytotoxicity, most hits filed as inhibitors; 0.16% of 390,000 active; further: potency means the concentration at half of the fitted maximal effect; on the % scale 0 is the no-effect control and ±100 the full control effect
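A549 ARE_Fluc cells in 5% FBS OPTI-MEM were exposed to compounds in concentration-response for 18-24 h at 37 deg C. Viability was read by CellTiter-Fluor fluorescence (Ex 405/Em 525) after 30 min, before the luciferase read.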
IDH1 R132H inh = human IDH1 R132H inhibition. O75874. IDH1-R132H enzyme, NADPH consumption, diaphorase/resazurin fluorescence. Potency, µM (titrated, usually from 76.6 µM), without a hit: top-dose activity change, negative = inhibition, most hits filed as inhibitors. 0.093% of 390,000 active; further: potency means the concentration at half of the fitted maximal effect; on the % scale 0 is the no-effect control and ±100 the full control effect; nearly all actives have a fitted effect of over 65% in size
Target sequence (O75874 whole entry R132H, stated change not applied): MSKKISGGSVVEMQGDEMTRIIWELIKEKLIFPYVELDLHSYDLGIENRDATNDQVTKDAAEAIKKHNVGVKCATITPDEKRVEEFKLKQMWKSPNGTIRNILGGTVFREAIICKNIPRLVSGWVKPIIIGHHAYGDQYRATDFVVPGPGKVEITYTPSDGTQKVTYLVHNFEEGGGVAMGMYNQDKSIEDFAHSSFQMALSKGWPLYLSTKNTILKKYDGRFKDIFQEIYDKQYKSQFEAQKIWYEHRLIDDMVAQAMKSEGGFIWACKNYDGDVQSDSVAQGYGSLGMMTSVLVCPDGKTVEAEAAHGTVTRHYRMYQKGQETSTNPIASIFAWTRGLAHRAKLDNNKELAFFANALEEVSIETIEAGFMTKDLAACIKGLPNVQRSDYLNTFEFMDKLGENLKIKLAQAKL
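IDH1-R132H (0.5 ug/mL) preincubated 30 min with compound, then NADPH (0.016 mM) and alpha-KG (2 mM) added; 80 min at RT, pH 7.5. Remaining NADPH coupled via diaphorase/resazurin to fluorescence (540/590 nm); concentration-response curves normalized to no-enzyme control.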
Resorufin autofl = interferes with resorufin fluorescence in IDH1 counter-screen. 750 tested, under 10 active. shares compounds with IDH1 R132H inh. AID 623980. inhibition of signal, % at 51.2 µM. Resorufin detection reagent fluorescence interference, cell-free;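 further: 0% = wells with normal resorufin and full inhibition = wells lacking resorufin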
WT IDH1 inh = selectivity of mutant IDH1 inhibitors: human wild-type IDH1; shares compounds with IDH1 R132H inh; WT IDH1 enzyme, NADPH diaphorase/resazurin fluorescence; Potency, µM (doses to about 115 µM), inactives show at the highest dose activity change, negative = inhibition, most hits filed as inhibitors; 9% of 750 active;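 further: potency means the concentration at half of the fitted maximal effect; 0% = full WT IDH1 enzyme control and full inhibition = no enzyme wells; nearly all actives have a fitted effect of over 55% in size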
Target sequence (O75874 whole entry, looked up): as the sequence (O75874 whole entry R132H, stated change not applied) above, with H132R counted along it
mIDH1 confirm = inhibits human mutant IDH1 enzyme in cherrypick confirmation | 83% of 750 active | IDH1 R132H enzyme, NADPH diaphorase/resazurin fluorescence | Potency, µM (top dose mostly 76.6 µM), inactives show at the top dose activity change, negative = inhibition, hits mostly inhibitors | shares compounds with IDH1 R132H inh; further: potency means the concentration at half of the fitted maximal effect; nearly all actives have a fitted effect of over 50% in size
The depositor's hits bear a star; ? = inconclusive; . = no result given; [ ] = dose if it differs, or a comment. The call rests on the fitted dose curve; in most records, active means well fitted curve in the direction sought with a large enough effect; inconclusive means small, poorly fitted or top-dose-only effect, or another doubt; inactive means no such curve, though single readings can be large; an effect the other way counts as inactive or inconclusive.

SMILES	Mito fusion act	TrxR1 inh	Nrf2 inh	TrxR1 substrate	A549 viability	IDH1 R132H inh	Resorufin autofl	WT IDH1 inh	mIDH1 confirm
CCn1cc(C(=O)NCc2ccco2)c(=O)c2cc(S(=O)(=O)N3CCC(C)CC3)ccc21	10%	-12%	?	-8%	0%	33µM*	2	3%	18µM*
CC(C)C[C@H]1CN([C@@H](Cc2ccc(O)cc2)CN2CCC[C@@H]2CN2C(=O)C(=O)NC[C@@H]2Cc2ccccc2)C(=O)C(=O)N1CC1CCCCC1	.	10%	-10%	-5%	3%	45µM*	-4	-3%	14µM*
Cn1cccc1C(C(=O)NC1CCCCC1)N(C(=O)Cc1cccs1)c1ccc2c(c1)OCO2 (stereo unspecified)	-5%	17%	-4%	-3%[57.1 µM]	-2%	?	7	0%	11µM*
CC(C)c1nc(N2CCOCC2)c(C#N)c2c1CCCC2	14%	-2%	-3%	47%	-2%	?	1	5%	35µM*
COc1ccc(OC)c(NC(=O)CSc2n[nH]c(-c3ccccc3Cl)n2)c1	.	6%[57.1 µM]	.	-4%[57.1 µM]	-1%	1%	.	.	.
Cc1ccc(NS(=O)(=O)c2ccc3c(c2)CC(=O)N3C)cc1C	.	.	?	.	4%	.	.	.	.
CCSc1ncc(Cl)c(C(=O)Nc2ccc(S(=O)(=O)N3CCC(C)CC3)cc2)n1	.	21%	?	-3%	16%	10%	.	.	.
CCCCN(CC)C(=O)C1CCCN(c2ncnc3onc(C)c23)C1 (stereo unspecified)	.	20%	?	3%	-11%	-3%	.	.	.
Cc1csc(NC(=O)CCCC(=O)O)c1-c1nc2ccccc2s1	5%	-6%[57.1 µM]	-9%	-2%[57.1 µM]	-6%	?	-2	8%	25µM*
CCc1ccc(C2c3c(-c4ccccc4)n[nH]c3C(=O)N2c2ccc(C(=O)O)cc2)cc1 (stereo unspecified)	.	7%	-22%	3%	0%	35µM*	-5	25µM*	7.1µM*
Cc1cc2ccccc2c[n+]1C	.	-15%	.	7%	.	.	.	.	.
COc1ccc(Cl)cc1-n1c(=S)sc2c(=O)[nH]c(SCC(=O)NCCC(C)C)nc21	5%	-12%	2%	-8%	-10%	37µM*	3	7%	11µM*
CCC(=O)Oc1ccc2c(=O)c(-c3ccc4ccccc4n3)c(CC)oc2c1C	?	2%	-3%	-3%	9%	52µM*	-9	2%	7.1µM*
CSc1cccc(NC(=O)Cn2nnc(C(=O)NCCc3ccccc3)c2N)c1	.	45%[57.1 µM]	.	12%[57.1 µM]	4%	-24%	.	.	.
Cc1cc(NC(=O)CCC(=O)N(c2cccc(F)c2)C(C(=O)NC2CCCC2)c2ccc(C)o2)no1 (stereo unspecified)	0%	23%[57.1 µM]	7%	18%[0.0914 µM]	3%	?	-1	-4%	22µM*
CCCC/C=C/[C@H](c1ccccc1)[C@H](CO)Cc1ccc2ccccc2c1	.	11%	19%	-8%	7%	.	.	.	.
CCOC(=O)N1CCC2(CC1)C(C#N)=C(N)Oc1n[nH]c(CSc3ccc(C)cc3)c12	0%	-17%	-15%	-9%	-11%	?	4	0%	28µM*
O=C(NCC(=O)N1CCN(c2cccc(Cl)c2)CC1)c1ccc(Br)o1	8%	-8%	-4%	1%	-11%	4%	.	.	.
